PubChem BioAssay (NCATS)
Records with an inconclusive call do not appear. Calls of active or inactive are those of the source. Calls come from the whole dose curve; as a rule, active = well fitted curve in the direction sought with a large enough effect; inconclusive = small, poorly fitted or top-dose-only effect, or another doubt; inactive = no such curve, though single readings can be large; an effect the other way counts as inactive or inconclusive.

Experiments:
[1] = Quantitative High-Throughput drug screen in 47 multiple myeloma cell lines against the NCATS MIPE library collection: FR4_PLB cell viability assay (AID 1918924; note: nearly all actives have a fitted effect of over 35% in size)
Summary of the method: (§1)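 Viability readout: CellTiter-Glo luminescence following 5 min room-temperature incubation with reagent. Prior exposure: 48 h, 37C, humidified 5% CO2, 500 cells per well.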

[2] = Quantitative High-Throughput drug screen in 47 multiple myeloma cell lines against the NCATS MIPE library collection: ARP1_JJKsccF8 cell viability assay (AID 1918928; note: nearly all actives have a fitted effect of over 40% in size)
Summary of the method: (§2)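 ATP readout (CellTiter-Glo), 48 h drug incubation, 37 °C/5% CO2, 500 cells per well; normalisation to DMSO (100%) and media-only (0%) controls.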

[3] = Quantitative High-Throughput drug screen in 47 multiple myeloma cell lines against the NCATS MIPE library collection: Karpas417_ECACC cell viability assay (AID 1918961); conditions: Karpas417 myeloma viability, CellTiter-Glo ATP luminescence, 48 h; viability (% of DMSO): at 45.8 µM (top of the series)
Summary of the method: (§3)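 Approved and investigational drugs from MIPE 4.0 were added by pin tool to 500 cells per well. After 48 hours at 37C, ATP-based CellTiter-Glo luminescence indicated remaining viability.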

[4] = Quantitative High-Throughput drug screen in 47 multiple myeloma cell lines against the NCATS MIPE library collection: KHM11_PLB cell viability assay (AID 1918962); note: nearly all actives have a fitted effect of over 35% in size
Summary of the method: as §1

[5] = Quantitative High-Throughput drug screen in 47 multiple myeloma cell lines against the NCATS MIPE library collection: JIM3_ECACC cell viability assay (AID 1918963; note: nearly all actives have a fitted effect of over 35% in size)
Summary of the method: as §1

[6] = Quantitative High-Throughput drug screen in 47 multiple myeloma cell lines against the NCATS MIPE library collection: INA6_PLB cell viability assay (AID 1918965; note: nearly all actives have a fitted effect of over 55% in size)
Summary of the method: as §3

[7] = Quantitative High-Throughput drug screen in 47 multiple myeloma cell lines against the NCATS MIPE library collection: JJN3_DSMZ cell viability assay (AID 1918966; note: nearly all actives have a fitted effect of over 50% in size)
Summary of the method: as §1

[8] = Quantitative High-Throughput drug screen in 47 multiple myeloma cell lines against the NCATS MIPE library collection: H1112_PLB cell viability assay (AID 1918967; note: nearly all actives have a fitted effect of over 30% in size)
Summary of the method: as §1

[9] = Quantitative High-Throughput drug screen in 47 multiple myeloma cell lines against the NCATS MIPE library collection: Karpas25_ECACC cell viability assay (AID 1918968; note: nearly all actives have a fitted effect of over 35% in size)
Summary of the method: as §1

[10] = Quantitative High-Throughput drug screen in 47 multiple myeloma cell lines against the NCATS MIPE library collection: KMS27_JCRB cell viability assay (AID 1918970); note: nearly all actives have a fitted effect of over 30% in size
Summary of the method: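 KMS27_JCRB myeloma cells, 500 per well, exposed 48 h at 37 C, 5% CO2 to MIPE 4.0 compounds. Viability from ATP by CellTiter-Glo luminescence, normalized to DMSO (100%) and medium-only (0%) wells.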

[11] = Quantitative High-Throughput drug screen in 47 multiple myeloma cell lines against the NCATS MIPE library collection: Karpas620_DSMZ cell viability assay (AID 1918959); note: nearly all actives have a fitted effect of over 30% in size
Summary of the method: as §1

[12] = Quantitative High-Throughput drug screen in 47 multiple myeloma cell lines against the NCATS MIPE library collection: KMM1_JCRB cell viability assay (AID 1918960); note: nearly all actives have a fitted effect of over 30% in size
Summary of the method: as §2

[13] = Quantitative High-Throughput drug screen in 47 multiple myeloma cell lines against the NCATS MIPE library collection: AMO1_DSMZ cell viability assay (AID 1918927; note: nearly all actives have a fitted effect of over 30% in size)
Summary of the method: as §1

[14] = Quantitative High-Throughput drug screen in 47 multiple myeloma cell lines against the NCATS MIPE library collection: ARD_JJKsccE7 cell viability assay (AID 1918929)
Summary of the method: as §1

[15] = Quantitative High-Throughput drug screen in 47 multiple myeloma cell lines against the NCATS MIPE library collection: JIM1_ECACC cell viability assay (AID 1918964)
Summary of the method: as §1

[16] = Quantitative High-Throughput drug screen in 47 multiple myeloma cell lines against the NCATS MIPE library collection: KMS12BM_JCRB cell viability assay (AID 1918971); note: nearly all actives have a fitted effect of over 35% in size
Summary of the method: as §1

[17] = Quantitative High-Throughput drug screen in 47 multiple myeloma cell lines against the NCATS MIPE library collection: EJM_DSMZ cell viability assay (AID 1918926; note: nearly all actives have a fitted effect of over 30% in size)
Summary of the method: as §1

[18] = Quantitative High-Throughput drug screen in 47 multiple myeloma cell lines against the NCATS MIPE library collection: Delta47_JCRB cell viability assay (AID 1918925; note: nearly all actives have a fitted effect of over 45% in size)
Summary of the method: as §1

Measured: Potency
Potency is the fitted concentration of half-maximal effect.

C[C@H]1CCCC=CC2C[C@H](O)C[C@@H]2[C@H](O)C=CC(=O)O1 (stereo partly specified)
active: [10] 0.001 µM
inactive: [1] | [2] | [3] | [4] | [5] | [6] | [7] | [8] | [9]

C[C@@H]1CC[C@H]2[C@@H](C)C(=O)O[C@@H]3O[C@@]4(C)CC[C@H]1[C@]32OO4
inactive: [12] | [10]
active: [2] 0.332 µM | [11] 5.9 µM | [5] 1.48 µM | [6] 1.18 µM | [7] 0.0132 µM

C=C1C[C@H]2[C@H]3CCC(=O)[C@@]3(C)CC[C@@H]2[C@@]2(C)C=CC(=O)C=C12
active: [13] 18.7 µM | [11] 23.5 µM | [6] 20.9 µM | [7] 14.8 µM | [10] 18.7 µM

C[C@@H]1O[C@@H](O[C@@H]2C=C3CC[C@@H]4[C@@H](CC[C@]5(C)[C@H](c6ccc(=O)oc6)CC[C@@]45O)[C@@]3(C)CC2)[C@H](O)[C@H](O)[C@H]1O
active: [1] 0.0083 µM | [2] 0.0209 µM | [14] 0.0093 µM | [11] 0.0209 µM | [3] 0.0148 µM | [4] 0.0296 µM | [5] 0.0296 µM | [15] 0.0132 µM | [6] 0.0264 µM | [7] 0.0469 µM | [8] 0.0418 µM | [9] 0.0235 µM | [10] 0.0083 µM | [16] 0.0187 µM

C=C[C@@H]1CN2CCC1C[C@@H]2[C@@H](O)c1ccnc2ccccc12 (stereo partly specified)
active: [17] 9.35 µM | [13] 5.9 µM | [11] 5.26 µM | [6] 23.5 µM | [10] 5.26 µM

NC1=NC(=O)N2CC12 (stereo unspecified)
active: [13] 13.2 µM | [14] 18.7 µM | [11] 9.35 µM | [12] 11.8 µM | [3] 1.66 µM | [15] 13.2 µM | [6] 18.7 µM | [10] 7.43 µM
inactive: [1] | [2]

C=C[C@@H]1CN2CCC1C[C@H]2[C@H](O)c1ccnc2ccccc12 (stereo partly specified)
active: [1] 18.7 µM | [5] 14.8 µM | [6] 20.9 µM | [8] 13.2 µM
inactive: [13] | [11]

C[C@]12CC[C@@H]3[C@@H](CCC4=CC(=O)CC[C@@H]43)[C@@H]1CC[C@@H]2OC(=O)CCc1ccccc1
inactive: [1] | [13] | [11] | [12] | [5] | [8] | [9]

Cc1c(N)nc([C@H](CC(N)=O)NC[C@@H](N)C(N)=O)nc1C(=O)N[C@H](C(=O)N[C@@H](C)[C@H](O)[C@@H](C)C(=O)N[C@@H](C(=O)NCCc1nc(-c2nc(C(=O)NCCC[S+](C)C)cs2)cs1)[C@@H](C)O)C(O[C@H]1O[C@H](CO)[C@H](O)[C@@H](O)[C@@H]1O[C@H]1O[C@H](CO)[C@@H](O)[C@H](OC(N)=O)[C@H]1O)c1cnc[nH]1 (stereo partly specified)
inactive: [1]
active: [13] 0.296 µM | [12] 0.418 µM | [8] 5.9 µM | [10] 0.296 µM

COc1ccc2c(c1)[C@]13CCCCC1C(C2)N(C)CC3 (stereo partly specified)
not listed: [3] | [4] | [7] | [8] | [17] | [18]
inactive: all other assays above

CC(C)[C@H]1C(=O)N[C@H](CO)Cc2c[nH]c3cccc(c23)N1C
inactive: [18] | [13] | [2] | [11] | [12] | [8]

O=S(=O)(CC1CS1)c1ccc(Oc2ccccc2)cc1 (stereo unspecified)
inactive: [15]
active: [17] 20.9 µM | [12] 5.9 µM | [3] 9.35 µM | [4] 14.8 µM | [5] 16.6 µM | [6] 14.8 µM | [7] 11.8 µM | [9] 16.6 µM

O=S(=O)(F)Cc1ccccc1
active: [4] 9.35 µM | [6] 1.18 µM | [9] 2.64 µM
not listed: [3] | [5] | [10] | [15] | [17] | [18]
inactive: all other assays above

CN(C)[C@@H]1C(=O)C(C(N)=O)=C(O)[C@@]2(O)C(=O)C3=C(O)c4c(O)cccc4[C@@](C)(O)[C@H]3[C@H](O)[C@@H]12
active: [4] 7.43 µM | [7] 9.35 µM
inactive: [1] | [14] | [12] | [3] | [6] | [8] | [10]

N=c1c2c(-c3ccccc3)c(-c3ccccc3)n(Cc3ccccc3)c2ncn1C1CCC(O)CC1 (stereo unspecified)
active: [18] 0.166 µM | [13] 0.526 µM | [2] 14.8 µM | [14] 8.33 µM | [11] 9.35 µM | [12] 0.662 µM | [5] 0.743 µM | [15] 0.833 µM | [6] 0.209 µM | [7] 18.7 µM | [8] 6.62 µM | [10] 3.72 µM

C[C@](O)(COc1ccc(C#N)cc1)C(=O)Nc1ccc(C#N)c(C(F)(F)F)c1
inactive: [1] | [2] | [7]
active: [3] 23.5 µM

COc1ccc(C(=O)c2c(C)n(CCN3CCOCC3)c3cc(I)ccc23)cc1
active: [13] 11.8 µM | [2] 23.5 µM | [14] 18.7 µM | [11] 18.7 µM | [12] 18.7 µM | [5] 13.2 µM | [15] 11.8 µM | [6] 8.33 µM | [8] 16.6 µM | [9] 18.7 µM | [10] 13.2 µM | [16] 23.5 µM
inactive: [4]

CC(C)[C@]12O[C@@H]1[C@@H]1O[C@]13[C@]1(O[C@H]1C[C@@H]1C4=C(CC[C@@]13C)C(=O)OC4)[C@H]2O
not listed: [16] | [17] | [18]
inactive: all other assays above
